# From article PMC4336329 (PLoS ONE, 2015)
# The campaign covered roughly 310,000 compounds. About 14,000 (4.5%) showed an effect of 50% or more. Effects have a minus sign here. The list comes from a sample in which strong results are over-represented; it also holds similar structures and randomly drawn compounds.
# Target: human ether-à-go-go-related gene (hERG) potassium channel (human, UniProt Q12809)
# Experiment: primary screen, population patch clamp on CHO cells stably expressing hERG; higher = less effect of the substance
# 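Also: peak tail current of the secondary pulse compared with the same well before compound.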
# Chain of human ether-à-go-go-related gene (hERG) potassium channel (Q12809 whole entry, looked up): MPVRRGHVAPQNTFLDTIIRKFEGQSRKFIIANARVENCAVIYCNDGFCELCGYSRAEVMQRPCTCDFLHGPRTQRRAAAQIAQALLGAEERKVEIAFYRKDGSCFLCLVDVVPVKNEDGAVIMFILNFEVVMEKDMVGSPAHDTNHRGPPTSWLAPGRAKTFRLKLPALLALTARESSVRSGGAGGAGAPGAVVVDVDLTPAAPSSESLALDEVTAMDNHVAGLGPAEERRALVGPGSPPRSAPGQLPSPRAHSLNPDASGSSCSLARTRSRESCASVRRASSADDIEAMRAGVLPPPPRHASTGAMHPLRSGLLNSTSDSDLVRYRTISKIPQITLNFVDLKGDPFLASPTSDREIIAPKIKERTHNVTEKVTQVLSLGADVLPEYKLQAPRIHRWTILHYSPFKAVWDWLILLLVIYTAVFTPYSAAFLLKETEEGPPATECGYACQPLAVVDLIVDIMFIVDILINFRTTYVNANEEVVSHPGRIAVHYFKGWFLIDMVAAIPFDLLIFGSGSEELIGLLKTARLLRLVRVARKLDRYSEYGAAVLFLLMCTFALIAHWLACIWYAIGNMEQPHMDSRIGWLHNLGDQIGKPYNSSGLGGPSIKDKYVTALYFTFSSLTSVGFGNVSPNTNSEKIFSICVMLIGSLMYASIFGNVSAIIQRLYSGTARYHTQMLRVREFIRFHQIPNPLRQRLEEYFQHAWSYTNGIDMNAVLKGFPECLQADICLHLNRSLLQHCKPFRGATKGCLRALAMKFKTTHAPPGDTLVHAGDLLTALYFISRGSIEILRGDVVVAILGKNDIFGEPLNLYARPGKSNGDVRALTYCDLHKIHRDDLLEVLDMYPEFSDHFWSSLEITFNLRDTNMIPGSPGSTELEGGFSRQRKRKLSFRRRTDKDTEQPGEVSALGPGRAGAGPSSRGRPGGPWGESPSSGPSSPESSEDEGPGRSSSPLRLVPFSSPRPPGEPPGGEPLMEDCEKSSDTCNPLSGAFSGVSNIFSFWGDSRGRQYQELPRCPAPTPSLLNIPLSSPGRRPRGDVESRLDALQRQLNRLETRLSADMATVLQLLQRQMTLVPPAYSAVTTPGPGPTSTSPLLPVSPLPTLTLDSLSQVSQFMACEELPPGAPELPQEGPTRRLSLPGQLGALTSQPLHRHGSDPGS
row,Structure (SMILES),"hERG current change (%, negative = inhibition) at 10uM"
1,CN1CCN(Cc2nc3cc(NC(=O)COc4ccc([N+](=O)[O-])cc4)ccc3n2C)CC1,9.29%
2,COc1ccc(C2CC(c3ccc(Br)cc3)=NN2C(=O)CCC(=O)O)cc1OC (stereo not shown),9.97%
3,CCCC(=O)NCCc1nc2cc([N+](=O)[O-])ccc2n1C,-16.4%
4,O=C(c1ccc(Br)o1)N1CCN(c2ccc3nnc(-c4ccccc4)n3n2)CC1,-79.1%
5,NC(=O)C(=O)N/N=C/c1c[nH]c2ccc(Br)cc12,12.7%
6,CCN(CC)C(=O)CC(c1ccc2c(c1)OCO2)c1c(O)cc(OC)cc1OC (stereo not shown),-2.77%
7,Cc1ccc(OCCNC(=O)c2cccc(S(=O)(=O)N3CCN(C)CC3)c2)cc1,-16.6%
8,COC(=O)C1=C(C(=O)OC)C(c2cc(Br)ccc2O)c2sc(=O)[nH]c2S1 (stereo not shown),-47.6%
9,Cc1nn(Cc2ccc(Cl)cc2)c(C)c1NC(=O)c1c(-c2ccccc2)noc1C,-65.1%
10,CCC(C)[C@H]1COCCS(=O)(=O)N1Cc1ccccc1F (stereo partly shown),-18.5%
11,COc1ccccc1/C=C/C(=O)Nc1nc(N)n(-c2ccccc2)n1,-33.8%
12,Brc1ccccc1OCCNCc1ccccc1.O=C(O)C(=O)O,-29.8%
13,CC(C)(C)OC(=O)N1CCC(NC(=O)c2[nH]cnc2C(=O)Nc2ccccc2)CC1,-15%
14,COc1ccc(N2CCN(CCCNC(=O)c3ccc(CS(=O)(=O)c4ccc(Cl)cc4)o3)CC2)cc1,-77.1%
15,COc1ccc(OCc2nc3c4cc(OC)c(OC)cc4nc(=S)n3[nH]2)cc1,11.7%
16,COc1cccc(Nc2ncnc3onc(-c4ccccc4OC)c23)c1,-4.9%
17,O=C(Cn1ccc([N+](=O)[O-])n1)Nc1nc2ccccc2s1,-45.8%
18,CCOC(=O)C1C(=O)NC(SCC(=O)Nc2nccs2)=C(C#N)C1c1ccccc1OCC (stereo not shown),13.7%
19,Cc1cccc(NC(=O)C(=O)NCc2ccc3c(c2)OCO3)c1C,-16.5%
20,OC1(c2ccc(Cl)cc2)CCN(Cc2nc(-c3cnccn3)no2)CC1,-1.35%
21,O=C(Nc1cccc(-c2cccc(Cl)c2)c1)C1CCN(Cc2ccc(CO)o2)CC1,-68%

row,Structure (SMILES),"hERG current change (%, negative = inhibition) at 10uM"
1,CCOc1ccc(C(=O)c2cnc3ccccc3c2N2CCN(CC)CC2)cc1,-65.5%
2,Cc1ccccc1-c1nc(SCc2ccccn2)c2c(=O)n(C)c(=O)n(C)c2n1,28.7%
3,COc1ccc(N2CCN(C3CCCN(Cc4ccc(F)cc4Cl)C3)CC2)cc1 (stereo not shown),-35.2%
4,O=C(Nc1ccccn1)C(NS(=O)(=O)c1cccc2nsnc12)c1ccccc1 (stereo not shown),-4.67%
5,O=C(O)c1cn(Cc2ccccc2)c2ccccc2c1=O,-79.3%
6,O=C(Cn1ncc2c([nH]c3ccccc32)c1=O)Nc1ccc(CN2CCCCC2)cc1,-65.8%
7,Cc1nc(SCC(=O)N2CCCCCC2)[nH]c(=O)c1C,19.5%
8,COc1ccccc1NC(=O)Cn1nc(-c2ccncc2)nc1SCC(=O)NC1CCCC1,-20.2%
9,CN(C)S(=O)(=O)c1ccc(C(=O)OCC(=O)Nc2cccnc2Cl)cc1,1.64%
10,CCC(C)C(NC(=O)CCCNC(=O)CCC(=O)OC1O[C@H]2OC3(C)CC[C@H]4[C@H](C)CCC(C1C)C24OO3)C(=O)O (stereo partly shown),4.12%
11,CC(=O)Nc1ccc(NC(=O)C2CCCN2C(=O)NC2CCCCC2)cc1 (stereo not shown),12.5%
12,COc1ccc(OCCSc2nnc(CCNC(=O)c3ccc(OC)cc3)n2C)cc1,-6.83%
13,O=C(NNC(=S)NC(=O)C12CC3CC(CC(C3)C1)C2)c1ccncc1,19.8%
14,CCn1c(SCC(=O)Nc2ccc(OC)cc2OC)nc2nc3c(cc2c1=O)COC(C)(C)C3,-2.49%
15,CC(=O)N(C(C)=O)c1nc2nc(C)cc(C)n2n1,-42.3%
16,O=C(NCCc1ccc(Cl)cc1)C1=CC=CN2CCS(=O)(=O)N=C12,-9.31%
17,O=C(O)C1CC(=O)N(CCc2ccc(F)cc2)C1 (stereo not shown),-8.39%
18,OCCCNc1nc(-c2ccccc2)c2cc(Cl)ccc2n1,3.04%
19,CC(=O)Nc1ccc(S(=O)(=O)NNC(=O)c2cccc(Br)c2)cc1,15.9%
20,O=C1NC(=S)S/C1=C/c1ccc(Oc2cnccn2)cc1,20%
21,Cc1ccc(C(=O)N2CCN(c3ncccn3)CC2)c(C)c1,12.1%

row,Structure (SMILES),"hERG current change (%, negative = inhibition) at 10uM"
1,Cc1cc(C)c(NC(=O)C2CCCN2CCOC(=O)c2ccccc2)c(C)c1.Cl (stereo not shown),-26%
2,O=C(COC(=O)c1ccccc1F)Nc1cccnc1Cl,-2.16%
3,Clc1ccc2nc(N3CCNCC3)nc(-c3ccccc3)c2c1,-59.1%
4,Cc1c(Cl)c([N+](=O)[O-])nn1CCCC(=O)Nc1cccc(Cl)c1,-51.7%
5,CC(C)CNC(=O)CSc1n[nH]c(=O)n1CCc1ccccc1,22.1%
6,O=C(CSc1nnc(-c2cccs2)n1-c1ccccc1)Nc1ccccc1,-44.3%
7,CC(C)NC(=O)C(=O)NCCN1CCN(C(=O)c2ccc(C(C)(C)C)cc2)CC1,-3.01%
8,O=C1Nc2ccc([N+](=O)[O-])cc2OC1CCN1CCN(c2ccccc2)CC1 (stereo not shown),-47.4%
9,O=C(COC(=O)C1CCN(S(=O)(=O)c2cccs2)CC1)NCc1ccccc1,-23.6%
10,Cc1[nH]nc(-c2ccc(OCc3cnn(-c4ccccc4)c3)c(C)c2O)c1Oc1ccccc1,12%
11,Cc1ccc(C(O)Cn2nc(C)cc2C)cc1 (stereo not shown),13.7%
12,Cc1sc2ncnc(N3CCC(C(=O)Nc4ccc(Br)cc4Br)CC3)c2c1C,-7.07%
13,Cc1nc2ccccc2n1C1CCN(Cc2nnnn2CCc2ccccc2)CC1.Cl,-68.6%
14,O=S(=O)(Cc1ccccc1)N1CCN(C/C=C/c2ccccc2)CC1,-5.88%
15,CCCN1Cc2cccc(C(=O)N3CCN(c4cc(Cl)ccc4C)CC3)c2C1=O,-52.5%
16,Cc1ccc(S(=O)(=O)CCC(=O)c2ccc(F)cc2)cc1,8.7%
17,COC(=O)c1cc(S(=O)(=O)NCC2CCN(Cc3cccc(Cl)c3)CC2)c[nH]1,-41.9%
18,O=C(O)C(Cc1ccccc1)N1C(=O)CCC1=O (stereo not shown),14.4%
19,CN(C)CCN(C(=O)c1ccc(S(=O)(=O)N(C)C)cc1)c1nc2cc3c(cc2s1)OCCO3.Cl,-40.7%
